Here are results for 20 molecules from PubChem BioAssay.

The term inhibition denotes the change of the read-out against control, counted positive when it falls.

The nature of test [1]: antimalarial activity against Dd2 strain (AID 2302;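 active = growth inhibition above 50% at the single 2 µM test dose, taken to imply half-maximal potency below 2 µM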;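 also: 0% = DMSO untreated growth and 100% = chloroquine plus artemisinin killed control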). To be noted: P. falciparum Dd2 in RBCs, LDH growth readout, 72 h; at 2 µM; hits give high values.
Test [2] is described as follows: human hepatoma cell viability loss – ATP luminescence, cytotoxicity control for P. falciparum antimalarial project, primary screen (AID 2303;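 active = inhibition above 50%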;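 also: 0% = DMSO wells and 100% = digitonin-killed cells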). To be noted: HepG2 viability, 24-48 h, at 10 µM, hits give high values.
For test [3], the target named is L-lactate dehydrogenase (Plasmodium falciparum (isolate CDC / Honduras)) (UniProt Q27743). Put plainly: PfLDH activity inhibition – cell lysate, 3D7 strain, counter-screen for P. falciparum growth inhibition project (AID 2304).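 Also: 0% = vehicle and 100% = reference inhibitor.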 As to conditions: P. falciparum 3D7 crude extract, LDH APAD/NBT absorbance; at 2 µM; hits give high values.
L-lactate dehydrogenase (Plasmodium falciparum (isolate CDC / Honduras)), sequence (Q27743 whole entry, looked up): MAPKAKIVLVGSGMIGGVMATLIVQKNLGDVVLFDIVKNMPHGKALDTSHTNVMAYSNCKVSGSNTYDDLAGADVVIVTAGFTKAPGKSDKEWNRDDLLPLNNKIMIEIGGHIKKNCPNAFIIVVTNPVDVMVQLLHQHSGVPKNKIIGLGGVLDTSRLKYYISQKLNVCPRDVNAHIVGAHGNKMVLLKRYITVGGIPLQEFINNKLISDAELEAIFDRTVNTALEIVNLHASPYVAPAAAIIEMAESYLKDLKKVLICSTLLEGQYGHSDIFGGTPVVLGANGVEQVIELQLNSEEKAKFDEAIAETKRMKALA
Test [4] can be described thus: inhibition of 3D7 malaria parasite growth – strain 3D7 (AID 2306).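 Also: 0% = DMSO wells and 100% = chloroquine plus artemisinin control wells.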 To be noted: P. falciparum 3D7 erythrocytic growth, LDH absorbance, 72 h; at 2 µM; hits give high values.
Test [5] addresses Calcium-dependent protein kinase 1 (Plasmodium falciparum (isolate 3D7)) (UniProt P62344). Kind of test: PfCDPK1 kinase inhibitors, biochemical, TCAMS library (AID 1159585; cut-off not given, nearly all actives have IC50 up to about 0.98 µM;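 also: inhibitors leave more ATP so luminescence rises with inhibition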). To be noted: recombinant PfCDPK1, Kinase-Glo ATP depletion luminescence. On the technique in general: In Kinase-Glo more light means more ATP remaining.
The target in test [6] is Plasmodium falciparum protein kinase 6 (PK6, PF3D7_1337100) (UniProt Q8IDW1). Put plainly: PfPK6 kinase inhibitors, biochemical, TCAMS library (AID 1159586). To be noted: recombinant PfPK6, Kinase-Glo ATP depletion luminescence.
Plasmodium falciparum protein kinase 6 (PK6, PF3D7_1337100), sequence (Q8IDW1 1-305): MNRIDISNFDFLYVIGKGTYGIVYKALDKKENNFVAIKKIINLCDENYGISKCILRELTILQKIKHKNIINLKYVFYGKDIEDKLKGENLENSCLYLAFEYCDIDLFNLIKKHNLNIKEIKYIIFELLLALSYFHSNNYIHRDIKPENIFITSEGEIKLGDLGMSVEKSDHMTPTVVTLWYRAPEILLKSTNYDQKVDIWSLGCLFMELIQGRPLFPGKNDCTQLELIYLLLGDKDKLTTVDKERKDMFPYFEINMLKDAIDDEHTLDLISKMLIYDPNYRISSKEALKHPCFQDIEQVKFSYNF
The target in test [7] is Protein kinase 7 (PK7), Plasmodium falciparum 3D7 (PF3D7_0213400) (UniProt Q7YTF7). Put plainly: inhibition of Plasmodium PK7 catalytic activity – biochemical, TCAMS antimalarial set, Kinase-Glo luminescence (AID 1159587). As to conditions: recombinant PfPK7, Kinase-Glo ATP depletion luminescence.
Protein kinase 7 (PK7), Plasmodium falciparum 3D7 (PF3D7_0213400), sequence (Q7YTF7 1-343): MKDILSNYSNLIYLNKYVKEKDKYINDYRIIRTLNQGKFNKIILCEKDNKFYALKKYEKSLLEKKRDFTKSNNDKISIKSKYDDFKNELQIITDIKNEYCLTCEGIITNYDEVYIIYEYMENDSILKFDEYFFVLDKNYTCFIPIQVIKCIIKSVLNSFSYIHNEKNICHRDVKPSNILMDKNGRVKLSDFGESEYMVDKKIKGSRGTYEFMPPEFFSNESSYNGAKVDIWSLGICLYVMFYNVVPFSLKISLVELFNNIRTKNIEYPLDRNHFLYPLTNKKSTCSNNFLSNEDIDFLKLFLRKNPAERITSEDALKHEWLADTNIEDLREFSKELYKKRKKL
Test [8] deals with Calcium-dependent protein kinase 4 (Plasmodium falciparum (isolate 3D7)) (UniProt Q8IBS5). Kind of test: PfCDPK4 kinase inhibitors, biochemical, TCAMS library (AID 1159588; cut-off not given, nearly all actives have IC50 up to about 0.91 µM). As to conditions: recombinant PfCDPK4, Kinase-Glo ATP depletion luminescence.
Calcium-dependent protein kinase 4 (Plasmodium falciparum (isolate 3D7)), sequence (Q8IBS5 whole entry, looked up): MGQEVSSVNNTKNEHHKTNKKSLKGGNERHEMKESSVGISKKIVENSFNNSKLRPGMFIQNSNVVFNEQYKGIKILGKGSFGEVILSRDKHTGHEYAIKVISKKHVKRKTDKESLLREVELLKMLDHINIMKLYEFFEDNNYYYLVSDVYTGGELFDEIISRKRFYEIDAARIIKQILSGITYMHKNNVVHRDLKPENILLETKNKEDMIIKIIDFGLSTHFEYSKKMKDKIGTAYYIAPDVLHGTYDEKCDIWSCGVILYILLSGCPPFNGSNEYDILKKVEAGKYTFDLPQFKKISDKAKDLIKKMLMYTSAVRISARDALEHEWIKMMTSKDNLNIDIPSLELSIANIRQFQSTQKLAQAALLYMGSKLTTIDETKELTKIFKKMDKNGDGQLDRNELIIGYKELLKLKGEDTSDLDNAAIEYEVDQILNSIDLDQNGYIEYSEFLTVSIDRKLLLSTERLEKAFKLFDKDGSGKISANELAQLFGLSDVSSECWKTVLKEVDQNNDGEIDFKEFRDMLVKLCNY

Each structure is given as a SMILES string. Unmarked numbers belong to inactive results. For some of these results: Results with a measured potency or affinity are listed apart. Calls of active or inactive are those of the source. Unless noted, no rule for the calls is given here.

Calcium-dependent protein kinase 1 (Plasmodium falciparum (isolate 3D7)), sequence (P62344 whole entry, looked up): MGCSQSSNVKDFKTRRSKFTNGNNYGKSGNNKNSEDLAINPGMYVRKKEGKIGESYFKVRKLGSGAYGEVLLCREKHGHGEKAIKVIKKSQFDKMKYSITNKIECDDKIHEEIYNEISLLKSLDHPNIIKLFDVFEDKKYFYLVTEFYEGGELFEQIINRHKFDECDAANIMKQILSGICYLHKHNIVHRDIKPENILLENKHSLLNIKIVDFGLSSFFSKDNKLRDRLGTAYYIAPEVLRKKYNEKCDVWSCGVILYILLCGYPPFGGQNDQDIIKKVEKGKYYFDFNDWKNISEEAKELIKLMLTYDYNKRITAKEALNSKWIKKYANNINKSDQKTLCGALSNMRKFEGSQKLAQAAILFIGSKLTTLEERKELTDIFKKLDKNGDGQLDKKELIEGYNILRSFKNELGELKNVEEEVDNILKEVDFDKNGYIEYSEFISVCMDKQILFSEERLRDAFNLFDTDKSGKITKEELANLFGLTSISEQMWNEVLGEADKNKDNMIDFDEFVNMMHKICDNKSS

As for `CCCNCc1ccc(-c2ccc(CN(Cc3cccs3)C(=O)C3CCN(C)CC3)cc2)nc1`, the growth inhibition was 35% in test [1] and 99% (active) in test [4]. Also, the inhibition in test [2] is 10%; in test [3], -3%. Besides, the result in test [5], in test [6], in test [7] and in test [8] was inactive.
Take `COc1cc(COc2c(C)nc(N)nc2N)cc(OC)c1OC`: the growth inhibition in test [1] is -5%; in test [4], 100% (active). Besides, the figures for the inhibition in test [2] and in test [3] were 7% and -9%, respectively. For the same molecule, the outcome in test [5], in test [6], in test [7] and in test [8] was inactive.
In the case of `Cn1nc(-c2ccc(Cl)cc2)c2cc(C(=O)NCCN3CCOCC3)sc21`, the figures for the growth inhibition in test [1] and in test [4] were 29% and 97% (active), respectively. Also, the figures for the inhibition in test [2] and in test [3] were 21% and -8%, respectively. Also, the outcome in test [5], in test [6], in test [7] and in test [8] was inactive.
As for `CCn1cc(C=C2Oc3c(ccc(O)c3CN3CCCCC3)C2=O)c2ccccc21`, the growth inhibition in test [1] was 99% (active); in test [4] it was 101% (active). Further, the inhibition in test [2] was -9%; in test [3], -3%. The result in test [5], in test [6], in test [7] and in test [8] was inactive.
For `CC(C)c1cc(Oc2c(I)cc(CCCc3ncc[nH]3)cc2I)ccc1O`, the results for the growth inhibition in test [1] and in test [4] were 1% and 88% (active), respectively. For the same molecule, the results for the inhibition in test [2] and in test [3] were 28% and 0%, respectively. The outcome in test [5], in test [6], in test [7] and in test [8] was inactive.
Take `CC(=O)Nc1cccc(C(=O)Nc2nc3ccc(-c4cc(=O)[nH]c(Nc5ccccc5Cl)n4)cc3[nH]2)c1`: the growth inhibition was 62% (active) in test [1] and 99% (active) in test [4]. In addition, the inhibition was -2% in test [2] and 6% in test [3]. For the same molecule, the outcome in test [5], in test [6], in test [7] and in test [8] was inactive.
Consider `Clc1ccc2c(NCc3ccc4c(c3)OCO4)ccnc2c1`, for which the values for the growth inhibition in test [1] and in test [4] were 97% (active) and 101% (active), respectively. Moreover, the inhibition in test [2] was 6%; in test [3], 1%. Moreover, the outcome in test [5], in test [6], in test [7] and in test [8] was inactive.
Consider `CCC(C)(C)c1ccc(S(=O)(=O)Nc2ccc(Cl)c(OCCN3CCCCC3)c2)cc1`, for which the growth inhibition in test [1] was 93% (active); in test [4] it was 88% (active). The inhibition in test [2] is 100% (active); in test [3] it was 0%. Further, the result in test [5], in test [6], in test [7] and in test [8] was inactive.
As for `CC(C)[C@H](NC(=O)NC1CCC(CCN2[C@@H]3CC[C@H]2CC(OC(=O)C(CO)c2ccccc2)C3)CC1)C(O)(c1ccccc1)c1ccccc1` (stereo not given in full), the growth inhibition was 4% in test [1] and 90% (active) in test [4]. Besides, the inhibition is 17% in test [2] and 1% in test [3]. In addition, the outcome in test [5], in test [6], in test [7] and in test [8] was inactive.
For `CC1CCN(Cc2ccc(NC(=O)c3cc4ccc5cccnc5c4[nH]3)cc2)CC1`, the growth inhibition in test [1] is 93% (active); in test [4], 101% (active). Further, the inhibition in test [2] is 10%; in test [3], -1%. Also, the result in test [5], in test [6], in test [7] and in test [8] was inactive.
Consider `CC1CC1C(=O)NC1CCN(CC2(c3ccccc3)CCCCC2)CC1` (stereo not given), for which the results for the growth inhibition in test [1] and in test [4] were 95% (active) and 97% (active), respectively. Moreover, the inhibition is -1% in test [2] and 0% in test [3]. Further, the outcome in test [5], in test [6], in test [7] and in test [8] was inactive.
Take `CC(=O)Nc1ccc([N+](=O)[O-])c2c(Br)cccc12`: the values for the growth inhibition in test [1] and in test [4] were -1% and 100% (active), respectively. For the same molecule, the inhibition was -3% in test [2] and -4% in test [3]. Also, the outcome in test [5], in test [6], in test [7] and in test [8] was inactive.
In the case of `O=C(NCc1ccc(F)cc1)Nc1ccc(-c2cccc(-c3nc4ccc(F)cc4[nH]3)c2)cc1`, the growth inhibition is 99% (active) in test [1] and 100% (active) in test [4]. Further, the inhibition in test [2] is 31%; in test [3], -1%. Moreover, the outcome in test [5], in test [6], in test [7] and in test [8] was inactive.
As for `NC(N)=Nc1ccc(C(=O)O)c(O)c1`, the growth inhibition in test [1] was 1%; in test [4] it was 94% (active). Also, the inhibition in test [2] and in test [3] was -3% each time. Besides, the result in test [5], in test [6], in test [7] and in test [8] was inactive.
On to `CC(CON1C(N)=NC(N)=NC1(C)C)Cc1ccc(Cl)cc1Cl` (stereo not given), for which the growth inhibition is 97% (active) in test [1] and 92% (active) in test [4]. In addition, the results for the inhibition in test [2] and in test [3] were 61% (active) and 2%, respectively. Moreover, the result in test [5], in test [6], in test [7] and in test [8] was inactive.
With `O=C(Nc1ccc(Cl)cn1)c1sc2ccccc2c1O`, the growth inhibition was 18% in test [1] and 99% (active) in test [4]. Moreover, the inhibition in test [2] was 2%; in test [3], -3%. In addition, the result in test [5], in test [6], in test [7] and in test [8] was inactive.
As to `OC(COCc1ccc(-c2ccccc2)cc1)CN1CCCCC1` (stereo not given), the growth inhibition is 75% (active) in test [1] and 99% (active) in test [4]. The inhibition in test [2] is 13%; in test [3], -1%. Moreover, the result in test [5], in test [6], in test [7] and in test [8] was inactive.
`CN1CC[C@@H](Oc2cc(CNC(=O)c3ccc(-c4ccc(Cl)cc4)s3)ccc2C(F)(F)F)C1`: the figures for the growth inhibition in test [1] and in test [4] were 64% (active) and 93% (active), respectively. The figures for the inhibition in test [2] and in test [3] were 40% and 2%, respectively. Moreover, the outcome in test [5], in test [6], in test [7] and in test [8] was inactive.
As for `COc1cccc(Nc2nnc(SCC(=O)NNC(=O)c3ccccn3)s2)c1`, the growth inhibition in test [1] was 95% (active); in test [4], 99% (active). In addition, the inhibition in test [2] was 52% (active); in test [3] it was -1%. For the same molecule, the outcome in test [5], in test [6], in test [7] and in test [8] was inactive.
Regarding `CC(C)C[C@@H](/C=N/N1CCOC1=O)NC(=O)[C@H](CC(C)C)NC(=O)c1ccc(OCCN2CCOCC2)cc1`, the growth inhibition is 87% (active) in test [1] and 92% (active) in test [4]. For the same molecule, the inhibition in test [2] is 5%; in test [3], 6%. Also, the outcome in test [5], in test [6], in test [7] and in test [8] was inactive.
